The text below walks through data of PubChem BioAssay AID624171 (National Center for Advancing Translational Sciences (NCATS), 2012).

Screen size: about 410,000 compounds; about 1,200 (0.29%) were called active. Roughly 2% stayed inconclusive and do not appear here. Many of the other results were omitted from the sample, so actives are more common in it than they were. Values without a mark were called inactive. Calls follow the shape of the dose curve; as a rule, active = well fitted activation curve with a large enough effect; inconclusive = small, poorly fitted or top-dose-only effect; inactive = flat fitted curve, though single readings scatter.
Potency is read from the fitted curve at half-maximal effect.

A short description of the assay: qHTS of Nrf2 Activators. Also: nearly all actives have a fitted effect of over 65% in size. As to activation: % of control where 0% means no effect. Particulars: AREc32 ARE-luciferase reporter (MCF7-derived line), luminescence, 24 h; series mostly up to 46.1 µM; activation: at the top concentration. An excerpt:
Many diseases have some form of oxidative stress injury and ties to inflammation, causing a host of problems for the patient. The antioxidant response element (ARE) plays an important role in alleviating the harmful effects of oxidative stress. The antioxidant response element (ARE) is a transcriptional regulatory element involved in the activation of genes coding for a number of antioxidant proteins and detoxifying enzymes. These enzymes work in concert to protect tissues from oxidative insults and chemical toxicities in human hepatocytes and immune cells. The protective effects of ARE activation are primarily triggered through Nrf2 (NF-E2-related factor) binding to and activating AREs. It is known that Nrf2 controls the production of over 250 antioxidant and detoxification proteins (Hu et al., 2006), thereby protecting tissues by increasing cellular antioxidant content and suppressing inflammatory signaling pathways. The transcription factor Nrf2 is a central link between oxidative chemicals, such as phenolic antioxidants and electrophilic compounds, and the activation of ARE. Nrf2 levels are constitutively low as a consequence of its interaction with Keap1, which targets its degradation (Zipper and Mulcahy, 2002). Electrophiles react with key cysteine residues in Keap1, releasing Nrf2 and allowing its translocation to the nucleus. Once within the nucleus, Nrf2 complexes with coactivators such as p300, and binds to the AREs to induce gene transcription of cytoprotective enzymes, resulting in the prevention of toxicity. Activation of Nrf2 protects tissues by increasing cellular antioxidant content and suppressing inflammatory signaling pathways. Identifying novel and potent Nrf2 activators by using the AREc32 cell line to detect ARE activation by small molecules will lead to the identification and development of probes to study protective pathways in multiple tissues. These specific probes are essential to study the ARE pathway, and eventually to determine whether this pathway does activate genes that could protect against a host of diseases, including cardiovascular diseases, obesity, diabetes, Alzheimer's, and Parkinson's disease.
This project's aim is to identify novel and potent Nrf2 activators by using the AREc32 cell line to detect ARE activation by small molecules, which will lead to the identification and development of probes to study the ARE pathway.
NIH Chemical Genomics Center [NCGC]
NIH Molecular Libraries Probe Centers Network [MLPCN]
Assay Submitter (PI): Curtis Klaassen, University of Kansas Medical Center
5 uL of 1000 cells/well of AREc32_Fluc cells are seeded into 1536-well plate in OPTI-MEM medium with 5% FBS. The plates are incubated overnight at 37 deg C with 5% CO2. Then through pin tool transfer, 23 nL of compounds are added to each well before a 24 hr incubation at 37 deg C with 5% CO2. After the addition of 2.5 uL of Steady-Glo. the plates are kept at RT for 30 min, before they are read on the ViewLux.
For `Cc1csc(NC(=O)Nc2ccccc2[N+](=O)[O-])n1`, the Potency is 4.47 µM (active).
For `COc1ccc(S(=O)(=O)c2c(Nc3cccc(Cl)c3)sc(C(=O)c3ccccc3)c2N)cc1`, the “activation” value is 5.95%.
Same read-out and setting: with `COCOc1cc(O)c(C(=O)/C=C/c2ccc(OCOC)c(OCOC)c2)c(OCOC)c1` the figure was 10.4%; with `CN(C(=O)c1ccc2c(c1)N(Cc1cccc(Cl)c1)C(=O)c1ccccc1S2=O)C1CCCCC1` (stereo unspecified), -0.856%.
Still for that read-out and setting: in the case of `COc1cc2c(cc1NC(=O)COC(=O)/C=C/c1ccccc1)oc1ccccc12` it was 4.04%.
Turning to `COc1ccc(N2C(=O)C3C(C2=O)C(C(=O)c2ccccc2)N2CCCC32)cc1` (stereo unspecified), the Potency is 12.6 µM (active).
As to `O=C(COc1ccccc1F)Nc1ccc(C(=O)OCc2cc(=O)n3nc(C4CC4)sc3n2)cc1`, the “activation” value was 0.695%.
The same measure, in the same setting: with `Cc1nc(-c2ccccc2)sc1-c1nc(-c2ccccc2)ncc1S(=O)(=O)c1ccccc1` the figure was 0.0302%; with `S=c1[nH]nc(CSCc2ccc(Cl)cc2Cl)n1-c1ccccc1`, 1.92%; with `CSc1ccccc1NC(=O)CCS(=O)(=O)c1nc(-c2cccs2)cc(C(F)(F)F)n1`, 0.415%.
`CCc1cc2c(cc(C(=O)OC)n2Cc2nc(-c3ccc(C)cc3)oc2C)s1`: the “activation” value was -0.393%.
Take `O=[N+]([O-])c1ccc2oc(-c3cccc(O)c3)nc2c1`: the Potency was 6.31 µM (active).
On the same count and under the same terms, in the case of `O=c1[nH]nc(SCCS(=O)(=O)c2ccc(F)cc2)n1-c1ccccc1C(F)(F)F` it was 11.2 µM (active).
Take `COc1cccc(N2CC(NC(=O)/C=C\c3ccccc3)CC2=O)c1` (stereo unspecified): the “activation” value was 0.229%.
Consider `O=C(Nc1nc2c(s1)CCCC2)c1ccccc1F`, for which the “activation” value was -0.692%.
As to `COc1ccc(-n2ccnc(NCCc3ccc(Cl)cc3)c2=O)cc1OC`, the “activation” value is 3.86%.
For `Cc1cc(C(=O)N/N=C\C(Br)=C\c2ccccc2)c(C)o1`, the Potency was 20 µM (active).
As for `COc1ccc(Cc2nnc(SCC(=O)c3cccc([N+](=O)[O-])c3)n2C)cc1`, the “activation” value was 0.136%.
Turning to `c1ccc(CSc2nnc(-c3ccco3)c(-c3ccco3)n2)cc1`, the Potency was 12.6 µM (active).
Consider `Cc1cc(C)nc(NS(=O)(=O)c2ccc(NC(=O)c3cc(=O)c4ccc(C)c(C)c4o3)cc2)n1`, for which the “activation” value was -0.437%.
On to `S=c1[nH]nc(-c2ccco2)n1/N=C/c1ccccc1`, for which the Potency is 10 µM (active).
Take `O=S(=O)(c1ccc(Cl)cc1)c1nnn2c1nc(NC1CCCC1)c1sccc12`: the “activation” value is -0.774%.
The same measure, in the same setting: with `COc1ccccc1CNC(=O)c1ccc(CS(=O)c2ccccc2Cl)o1` (stereo unspecified) the figure was 0.406%; with `Cc1cc(-c2ccccc2)n2nc(-c3ccccc3)cc2n1`, 12.8%.
On the same count and under the same terms, with `Cn1c(=O)c2c(n3c4ccccc4nc13)NC(=O)CC2c1cccc(Cl)c1` (stereo unspecified) the figure was 1.12%; with `CCSc1ncc(Cl)c(C(=O)Nc2c(C(=O)c3ccccc3)oc3ccccc23)n1`, 1.26%; with `COc1ccc(NC(=O)c2ccc3nc(C(C)C)oc3c2)cc1OC`, 9.79%.
On to `Cc1csc(NC(=O)C2CCN(S(=O)(=O)c3ccccc3)CC2)n1`, for which the “activation” value is -0.396%.
With `CCc1cc2c(cc3c(=O)n(CC(=O)NCCc4ccc(OC)c(OC)c4)ncn32)s1`, the “activation” value was 0.25%.
Take `CCCNC(=O)C1CCC(Cn2c(=O)c3sccc3n(Cc3ccccc3F)c2=O)CC1` (stereo unspecified): the “activation” value was -0.818%.
Take `CCC1C/C(=C/c2cccs2)C(=O)/C(=C/c2cccs2)C1` (stereo unspecified): the Potency is 5.62 µM (active).
For `CCOC(=O)c1c(C)[nH]c(C)c1S(=O)(=O)N1CCC(C(=O)Nc2ccc(C)c(Cl)c2)CC1`, the “activation” value is -0.0095%.
The same measure, in the same setting: with `COc1ccc(C2NC(=O)N(C)C3=C2C(=O)N(c2ccc(C(=O)O)cc2)C3)cc1` (stereo unspecified) the figure was -0.886%; with `COc1ccc2oc(=O)c(-c3cn4c(n3)sc3cc(OC)ccc34)cc2c1`, 0.368%.
As for `CN(C)CCN=c1cc(-c2ccccc2)oc2ccc(Cl)cc12`, the Potency is 11.2 µM (active).
For `CCOc1ccc(CCNC(=O)c2ccc3c(c2)sc2nc(-c4ccc(F)cc4)cn23)cc1OCC`, the “activation” value was 3.06%.
As for `Nc1c(C(=O)c2cccs2)sc2nsc(SCCN3CCCCC3)c12`, the Potency was 10 µM (active).
For the molecule `O=C(Nc1cccc2ccccc12)c1onc2c1CCCC2`, the Potency is 12.6 µM (active).
Turning to `COc1cccc(CNC(=O)CSc2c3c(nc4cc(Cl)ccc24)CCCC3)c1`, the “activation” value was 19.1%.
Regarding `CN(C)c1ccc(NC(=O)c2ccncc2)c2ccccc12`, the “activation” value is 0.419%.
For the molecule `CCCNC(=O)CCC(=O)N1Cc2ccccc2Oc2ncccc21`, the “activation” value was -0.631%.
On the same count and under the same terms, with `CC(=O)c1ccc(NC(=O)CSc2c(C(C)C)cnc3c2c(=O)n(C)c(=O)n3C)cc1` the figure was -0.575%; with `O=C(c1c(F)cccc1Cl)N1CCN(S(=O)(=O)c2ccc3c(c2)OCCCO3)CC1`, 1.87%.
Turning to `O=C1OC(OC(=O)c2ccccc2Br)C(N2CCOCC2)=C1Cl` (stereo unspecified), the “activation” value was 5.07%.
Same read-out and setting: with `COc1cccc(N=C2SC(C(=O)Nc3cccc(Cl)c3)CC(=O)N2C)c1` (stereo unspecified) the figure was 4.5%; with `COc1cccc(C(=O)NCc2ccc3c(c2)CCN3C(=O)c2ccncc2)c1`, 1.13%; with `CCc1nn(CC(=O)NCC(C)c2ccccc2)c(=O)c2cc3occc3n12` (stereo unspecified), 3.24%.
The same measure, in the same setting: in the case of `O=C(Nc1cccc2cccnc12)c1cccc2c(Br)cccc12` it was -0.813%.
Turning to `CN(C(=O)c1ccccc1)c1nccnc1C#N`, the “activation” value was -0.11%.
Turning to `Cc1ccc(Cc2nc3ccccc3nc2SCC(=O)Nc2cccc(C(F)(F)F)c2)cc1`, the “activation” value was 0.184%.
Same read-out and setting: in the case of `Cc1ccc(CNC(=O)CSc2c3c(nc4cc(Cl)ccc24)CCCC3)cc1` it was 26.8%.
